Where “and” joins values, the source holds several entries; their conditions need not be identical. Identical values can stand only once.
The molecules below were run against Glucocorticoid receptor (Homo sapiens) (UniProt P04150) (assay: GR-EFC Redistribution (AID 451)). Conditions: CHO-K1 GR-EFC translocation, beta-gal luminescence, 2 h; calls by dose curve.
How it was run: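 Translocation of GR-ED fusion to nuclear EA restores b-gal, read by luminescence after 1 h room-temperature detection. Engineered CHO-K1 biosensor cells, 1,000/well, exposed 2 h at 37 C to titrations up to 46 uM final.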
Potency is read from the fitted curve at half-maximal effect.

Chain of Glucocorticoid receptor (Homo sapiens) (P04150 whole entry, looked up, the tested form may be a part): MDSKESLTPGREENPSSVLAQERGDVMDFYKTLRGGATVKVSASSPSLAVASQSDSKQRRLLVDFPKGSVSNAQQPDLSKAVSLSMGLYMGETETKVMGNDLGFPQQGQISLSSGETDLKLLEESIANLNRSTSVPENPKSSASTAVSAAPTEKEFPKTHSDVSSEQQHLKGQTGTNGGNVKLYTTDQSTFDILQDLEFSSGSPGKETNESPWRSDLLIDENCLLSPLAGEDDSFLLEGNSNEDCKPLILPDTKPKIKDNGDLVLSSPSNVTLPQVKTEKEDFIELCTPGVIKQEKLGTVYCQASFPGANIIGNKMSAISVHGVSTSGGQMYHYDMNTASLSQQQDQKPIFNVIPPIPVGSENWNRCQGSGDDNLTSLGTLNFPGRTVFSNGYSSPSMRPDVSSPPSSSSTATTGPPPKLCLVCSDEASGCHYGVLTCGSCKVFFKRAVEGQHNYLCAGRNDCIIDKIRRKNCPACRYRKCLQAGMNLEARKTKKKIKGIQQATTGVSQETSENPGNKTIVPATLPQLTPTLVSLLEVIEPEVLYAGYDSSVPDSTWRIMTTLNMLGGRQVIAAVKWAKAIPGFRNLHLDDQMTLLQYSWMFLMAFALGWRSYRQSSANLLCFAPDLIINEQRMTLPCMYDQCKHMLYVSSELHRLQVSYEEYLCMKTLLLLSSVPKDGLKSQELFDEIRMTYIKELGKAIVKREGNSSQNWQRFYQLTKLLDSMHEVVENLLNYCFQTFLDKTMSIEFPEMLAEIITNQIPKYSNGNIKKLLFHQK

Potency, inactive:
COC(=O)CC[C@@H](C)[C@@H]1CC[C@@H]2[C@@H]3CC[C@H]4C[C@@H](O)CC[C@@]4(C)[C@@H]3CC[C@]21C > 9.22 µM, CC(=O)N1CCN(c2ccc(OC[C@@H]3CO[C@@](Cn4ccnc4)(c4ccc(Cl)cc4Cl)O3)cc2)CC1 > 46 µM and > 20.6 µM, N#CCCn1c(=O)c(-c2ccccc2)nc2cnc(N3CCNCC3)nc21 > 46 µM, NCCNc1ncnc2ccc(Cl)cc12 > 9.22 µM, O=C(NCCO)c1ccc(Cl)cc1 > 9.22 µM, O=c1cc(CF)[nH]c(=S)[nH]1 > 9.22 µM, c1ccc2cc(-c3cc(-c4cc(-c5ccc6ccccc6c5)on4)no3)ccc2c1 > 9.22 µM, OC[C@H](S)CS > 9.22 µM, O=C(O)c1[nH]c(=O)[nH]c(=O)c1CN1CCCCC1 > 9.22 µM, CN(C)CN1C(=O)S/C(=C2/C(=O)N(CN(C)C)c3ccccc32)C1=O > 9.22 µM, COc1ncc2nc(-c3cc(F)cc(F)c3)c(=O)n(CCc3ccccc3)c2n1 > 46 µM, NC(=O)c1ncn([C@@H]2O[C@@H](CO)[C@@H](O)[C@H]2O)n1 > 46 µM, CC(C)(C)c1ccc([C@@H](O)CCCN2CCC(C(O)(c3ccccc3)c3ccccc3)CC2)cc1 > 46 µM and > 20.6 µM, O=C(O)/C(=C\c1ccccc1)c1ccccc1 > 9.22 µM, NCCCc1ccc2oc3ccccc3c2c1 > 9.22 µM, O=C(O)c1cc(-c2ccc(-c3ccccc3)cc2)nc2cc3ccccc3cc12 > 9.22 µM, N=c1ccn2c(n1)O[C@@H]1[C@@H](O)[C@H](CO)O[C@H]12 > 46 µM, COc1cc(N=Nc2cccc(S(N)(=O)=O)c2)c2ccccc2c1N > 9.22 µM, CN(C)c1ccc(-c2nc(N3CCNCC3)c3ccccc3n2)cc1 > 46 µM, CN1C[C@H](c2ccccc2)C(O)([C@]2(c3ccccc3)CN(C)C[C@@H](c3ccccc3)C2=O)[C@H](c2ccccc2)C1 (stereo partly specified) > 9.22 µM, CC(CO)(CO)N=Cc1cc(I)cc(I)c1O > 9.22 µM, Cc1cc(O)c(C(C)C)cc1C1(c2cc(C(C)C)c(O)cc2C)OC(=O)c2ccccc21 > 9.22 µM, C[N+](C)(C)/N=C\c1ccc(O)c(O)c1 > 9.22 µM, CSc1ccc(NC(=O)Nc2cc(C)ccn2)cc1 > 9.22 µM, N[C@H](COP(=O)(O)O)C(=O)O > 46 µM, C[C@H](CN(C)C)C(=O)c1ccccc1C(=O)O > 9.22 µM, O=C(O)c1cc(-c2ccc(-c3ccc(-c4cc(C(=O)O)c5cc(Cl)ccc5n4)cc3)cc2)nc2ccc(Cl)cc12 > 9.22 µM, Cc1cc2nc([C@H](C)C(=O)c3ccc(Cl)cc3)c(=O)[nH]c2cc1C > 9.22 µM, NCS(=O)(=O)O > 9.22 µM, O=C(O)CCCC[C@H]1CCSS1 > 46 µM, O=C(C[n+]1ccc2ccccc2c1)c1ccc2ccc3ccccc3c2c1 > 9.22 µM, CC(C)c1ccc(O)c(O)c(=O)c1 (tested in a mixture with another compound) > 9.22 µM, COc1cc2nc(N(C)CCCNC(=O)[C@@H]3CCCO3)nc(N)c2cc1OC > 20.6 µM, C[N+]1(NCC[N@@+]2(C)CCc3ccccc3C2)CCCCC1 > 9.22 µM, Oc1ccc([C@@H]2CNCCc3c2cc(O)c(O)c3Cl)cc1 > 46 µM, O=C1C=C(N2CCN(c3ccccn3)CC2)C(=O)c2c(O)ccc(O)c21 > 9.22 µM
